# Compounds with a hit are over-represented: about 21% of the library has one in this group of screens.
# TDP1 cell noCPT: qHTS for Inhibitors of human tyrosyl-DNA phosphodiesterase 1 (TDP1): qHTS in cells in absence of CPT | Potency, µM (top dose mostly 46.2 µM), most hits filed as inhibitors | DT40 Tdp1-/- hTDP1 cells, no CPT, ATP luminescence, 48 h | 420,000 compounds, 15% hits; further: nearly all actives have a fitted effect of over 55% in size
#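 Chicken DT40 Tdp1-/- cells stably complemented with human TDP1 were seeded at 400 cells/well with DMSO in place of 20 nM camptothecin. After compound pinning, cells grew at least 48 hr at 37 °C; viability read by CellTiter-Glo luminescence.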
# VP16 counter: Gal4-VP16 reporter inhibition counter-screen; Drosophila S2 Gal4-VP16 UAS-luciferase, luminescence, 20 h; Potency, µM (series often up to 53.6 µM), most hits filed as inhibitors; 310,000 compounds, 3.5% hits;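 further: Gal4-VP16 expression switched on by copper sulfate through the metallothionein promoter; nearly all actives have a fitted effect of over 50% in size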
# ELG1 DNA repair: inhibitors of ELG1-dependent DNA repair in HEK293T cells. HEK293T ELG1-luciferase reporter, luminescence, 16 h; DNA damage induced by 5-fluorouridine. Potency, µM (series often up to 46.1 µM), hits mostly inhibitors. 330,000 compounds, 2.3% hits. AID 504467; further: nearly all actives have a fitted effect of over 55% in size
#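 Step one: seed 2,000 cells per well. Step two: pin-transfer compound or DMSO alongside 5-fluorouridine. Step three: incubate 16 hr, 37 °C, 5% CO2. Step four: add ONE-Glo, wait 30 min, read luminescence.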
# TDP1 cell CPT: DT40-hTDP1 cell growth loss with CPT; Potency, µM (highest dose often 46.2 µM), hits mostly inhibitors; chicken DT40 Tdp1-/-;hTDP1 cells + 20 nM CPT, ATP luminescence, 48 h; 420,000 compounds, 12% hits; further: nearly all actives have a fitted effect of over 55% in size
#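 Chicken DT40 Tdp1-/- cells complemented with human TDP1, 400 cells/well, exposed to compounds plus 20 nM camptothecin for at least 48 h at 37 C; viability read as ATP content by CellTiter-Glo luminescence.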
# RORgamma inh: inhibitors of mouse ROR gamma transcriptional activity; Potency, µM (series often up to 53.6 µM), actives largely listed as inhibitors; P51450; 310,000 compounds, 5.4% hits; Drosophila S2 Gal4-RORgamma UAS-luciferase reporter, 20 h; further: nearly all actives have a fitted effect of over 60% in size
# Target sequence (P51450 whole entry, looked up, the tested form may be a part): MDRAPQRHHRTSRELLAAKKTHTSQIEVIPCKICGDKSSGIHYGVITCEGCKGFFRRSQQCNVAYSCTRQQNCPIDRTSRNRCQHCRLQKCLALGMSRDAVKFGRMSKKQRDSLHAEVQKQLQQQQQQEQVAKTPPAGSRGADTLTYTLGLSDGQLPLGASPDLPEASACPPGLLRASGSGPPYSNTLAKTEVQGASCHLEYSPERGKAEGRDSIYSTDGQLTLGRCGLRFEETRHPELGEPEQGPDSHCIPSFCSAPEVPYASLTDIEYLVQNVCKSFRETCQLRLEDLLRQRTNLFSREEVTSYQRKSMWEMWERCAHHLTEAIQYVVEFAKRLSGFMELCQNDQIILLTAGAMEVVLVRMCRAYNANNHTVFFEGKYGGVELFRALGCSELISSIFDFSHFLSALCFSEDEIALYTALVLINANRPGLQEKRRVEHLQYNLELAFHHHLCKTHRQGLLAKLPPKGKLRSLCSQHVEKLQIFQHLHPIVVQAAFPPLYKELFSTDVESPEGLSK
#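 Luminescence from a UAS-regulated Photinus luciferase reporter in stably transfected Drosophila Schneider cells is measured; decreased signal marks ROR gamma inhibition. Fusion expression is induced by 700 uM copper sulfate for 20 hr.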
# IL1B secr inh: inflammasome signaling inhibition, IL-1 beta readout; THP-1 LPS/ATP IL-1B secretion, AlphaLISA, 16 h; hits give low values; AID 743279; 360,000 compounds, 4.7% hits; activity change, % at 57.5 µM; in the data active means activity change below about -50%; inconclusive means mostly about -30% to -49%
#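 THP-1 cells pretreated 1 hr with compounds (up to 57.5 uM final), then stimulated with LPS (250 ng/mL final) plus ATP (1.25 mM final); secreted IL-1B measured by AlphaLISA after 16 hr, decreased signal indicating inhibition.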
# Hits are given with their value; – = inactive; ? = inconclusive; · = no result shown; [ ] = remark or other dose. Unless noted, the call rests on the fitted dose curve; in most records, active means well fitted curve in the direction sought with a large enough effect; inconclusive means small, poorly fitted or top-dose-only effect, or another doubt; inactive means no such curve, though single readings can be large; an effect the other way counts as inactive or inconclusive.
SMILES,TDP1 cell noCPT,VP16 counter,ELG1 DNA repair,TDP1 cell CPT,RORgamma inh,IL1B secr inh
COCC(=O)N1CCC2(CC1)CCN(C(=O)NC(C)C)CC2,–,–,·,–,–,·
CCN(CC)S(=O)(=O)c1ccc2c(c1)N(CC(=O)N1CCCC1)C(=O)CO2,–,–,–,–,–,–
O=C(COc1ccc(F)cc1)Nc1c(C(=O)N2CCC(N3CCCCC3)CC2)oc2ccccc12,7.31µM,–,–,?,–,?
CC1(C(=O)NCCC(F)(F)F)Cc2c(-c3ccccc3)ccnc2O1 (stereo not given),5.8µM,·,·,6.51µM,·,–
O=S(=O)(c1ccccc1)N(CC(F)(F)F)c1ccc(C(O)(C(F)(F)F)C(F)(F)F)cc1,?,·,·,?,·,–
Clc1ccc(-c2cc(C3CCNCC3)[nH]n2)cc1,26µM,–,–,23µM,–,?
CCOc1ccc(CNC(=O)CCn2nc(C)c3c(C)n(-c4ccccc4)nc3c2=O)cc1,–,·,·,–,·,·
C=CCN(CC=C)S(=O)(=O)c1ccc(NC(=S)NC(=O)Cc2ccc(OC)cc2)cc1,21µM,?,?,?,7.1µM,–
CCOc1cc(/C=N/NC(N)=O)cc(Br)c1OCc1ccccc1,?,–,–,?,–,–
Cc1ccc(NC(=O)C(=O)NCC(c2cccnc2)N2CCN(c3ccccc3F)CC2)cc1Cl (stereo not given),23.1µM,·,·,20.6µM,·,·
O=C(CCS(=O)(=O)c1ccccc1)Nc1nc2cc3c(cc2s1)OCO3,?,?,?,?,–,-52
COc1ccc(CCNC(=O)c2ccccc2NC(=O)C2=C(C)OCCS2)c(OC)c1,10µM,–,18µM,21µM,?,–
CCNC(=S)N(CCO)Cc1cc2cc3c(cc2[nH]c1=O)OCO3,–,–,–,–,–,–
O=S(=O)(c1ccc(F)cc1)N1CCC(c2nc3ccccc3[nH]2)CC1,?,–,–,–,–,–
COc1cccc(S(=O)(=O)Nc2ccc3sc(C)nc3c2)c1,23µM,–,–,?,–,–
Nc1nonc1-n1nnc(C(=O)N/N=C/c2cc(Br)ccc2O)c1CNc1ccccc1,8.2µM,7.1µM,?,8.2µM,5µM,–
C[C@@H]1NC(=O)[C@@H](N)CNC(=O)[C@H](C2CCNC(N)=N2)NC(=O)/C(=C/NC(N)=O)NC(=O)[C@H](CNC(=O)C[C@@H](N)CCCN)NC1=O (stereo not given in full),–,·,·,–,·,·
CC(=O)c1cccc(NC(=O)Cn2c(C)c3cnn(-c4ccccc4)c(=O)c3c2C)c1,–,·,·,20.6µM,·,·
COc1ccc(S(=O)(=O)c2c(SC)nn(CC(=O)Nc3ccc(C)c(Cl)c3)c2N)cc1,26µM,·,·,26µM,·,·
c1cncc(-c2nc(NCCCN3CCOCC3)c3c4c(sc3n2)CCC4)c1,23µM,–,–,?,–,-129
O=C(Cc1ccccc1F)N1CCN(S(=O)(=O)c2ccc(Cl)cc2)CC1,–,·,–,?,·,–
c1ccc2c(CCc3c[nH]c4ccccc34)ccnc2c1,15.8µM,·,·,12.6µM,·,·
COCCN1Cc2cccc(C(=O)Nc3cc(OC)ccc3OC)c2C1=O,?,–,?,?,–,–
CC(=O)OCOC(=O)CN(CC(=O)OCOC(C)=O)c1ccccc1OCCOc1ccccc1N(CC(=O)OCOC(C)=O)CC(=O)OCOC(C)=O,1.6µM,·,·,1.4µM,·,·
Cc1ccc(NC(=O)COC(=O)c2ccc3c(c2)NC(=O)C2CCCN32)cc1C (stereo not given),·,–,?,·,–,·
SMILES,TDP1 cell noCPT,VP16 counter,ELG1 DNA repair,TDP1 cell CPT,RORgamma inh,IL1B secr inh
C[C@@H]1CCC2[C@](C)(CO)C(O)CC[C@@]2(C)[C@@]12CC[C@](CO)(CCO)O2 (stereo not given in full),–,–,·,–,–,·
CCC1CCCCN1C(=S)NC(=O)c1ccc(F)c(S(=O)(=O)N2CCOCC2)c1 (stereo not given),?,1.6µM,?,–,0.56µM,–
COc1ccc2c(c1)c1c(c(=O)n(-c3ccc(OC)c(OC)c3)c(=O)n1CC(=O)N1CCCC1)n2C,–,·,·,–,·,·
COc1cccc(/C=N/n2c(SC)nnc2-c2ccccc2)c1O,16µM,–,–,10µM,?,–
O=C(Nc1cccc(-c2ccc3nncn3n2)c1)c1ccco1,?,–,–,?,–,–
Cc1cc2cc(CN(Cc3cccs3)C(=S)NCC3CCCO3)c(=O)[nH]c2cc1C (stereo not given),?,–,?,?,–,-65.9
Nc1nonc1C(=O)N/N=C/c1cc(Br)ccc1O,1.5µM,–,–,0.92µM,–,–
O=C(NCc1cccnc1)c1cc(C2CCCN(C(=O)c3cccc(O)c3)C2)on1 (stereo not given),–,·,·,–,·,–
CSc1nnc2c3ccccc3c3ccccc3c2n1,18.4µM,–,?,14.6µM,–,–
COC(=O)[C@]12CCCCC=C1N(Cc1ccc(Cl)cc1Cl)C(=O)[C@H](CC(=O)N1CCCC1)C2,?,·,·,?,·,–
COc1ccc(OCC(=O)Nc2cccc3cccnc23)cc1,–,–,–,–,–,–
O=C(Nc1ccc2c(c1)OCCO2)C(c1ccnc2ccccc12)N1CCN(C/C=C/c2ccccc2)CC1 (stereo not given),23µM,·,·,?,·,–
CCOc1cc(CNC2CCCC2)cc(Cl)c1OCc1ccc(F)cc1,23.1µM,–,–,14.6µM,–,-80.1
COc1ccc(CN2CC(=O)N3[C@H]4c5ccccc5OC[C@@H]4[C@H](c4ccccc4)[C@]3(C)C2=O)cc1,16µM,·,?,?,·,–
O=C(OCC(=O)N(CCc1ccccc1)Cc1ccccc1)c1ccccc1O,?,·,–,18µM,·,–
CCC(Cc1ccccc1)NC(=O)C1CCC(CNc2c(N3CCCC3)c(=O)c2=O)CC1 (stereo not given),–,–,–,–,–,–
CCN(C(=O)c1cc2c(=O)n(CC)c3ccccc3c2s1)c1cccc(C(F)(F)F)c1,9.2µM,·,·,9.2µM,·,·
CC(=O)Nc1ccc(S(=O)(=O)NCCc2ccc3c(c2)OCCO3)cc1,–,·,·,–,·,–
CCCc1[nH]nc2c1C(c1ccc(O)cc1OCC)C(C#N)=C(N)O2 (stereo not given),?,–,–,?,–,-75.6
S=C(Nc1ccccc1)Nc1nc2ccccc2n1CCOc1ccc(Cl)cc1,16.4µM,1.78µM,?,20.6µM,2.24µM,-88.0
COc1ccc(/C=C/C(=O)NC(=S)NNC(=O)c2cccs2)cc1OC,?,?,?,?,–,–
CSc1ccc(CCNC(=O)CCc2c(C)nc3c(c(C)nn3-c3ccc(C)c(C)c3)c2C)cc1,–,·,·,–,·,·
CC(C)/C(=N\NC(=O)Nc1ccccc1)c1ccccc1,–,–,–,–,–,–
O=C(CSc1ccc(-c2cccnc2)nn1)Nc1ccc(F)c(F)c1,?,–,13µM,?,–,–
CCOc1ccccc1NC(=O)C(=O)/C=C(\O)c1cc(OC)ccc1OC,5.17µM,?,–,5.8µM,?,–
COC(=O)c1cccc(F)c1C(=O)c1cccc2ccccc12,–,·,·,–,·,–
CN1CCN(C(=O)C2Cc3c(-c4ccc5c(c4)OCO5)ccnc3O2)CC1 (stereo not given),–,·,·,–,·,–
Cn1cc(CN2CCC(n3nccc3NC(=O)C3CCCC3)CC2)cn1,–,–,–,–,–,–
CCCc1ccc(OCC(=O)Nc2cc(S(=O)(=O)CC)ccc2O)cc1,–,?,–,–,?,–
